# Screening data deposited in PubChem BioAssay by several laboratories.
# DYRK1A inh = rat Dyrk1A kinase inhibitors, primary screen, biochemical, single point, plate reader | Dual specificity tyrosine-phosphorylation-regulated kinase 1A (Rattus norvegicus), Q63470 | ADP-Glo luminescence, NFATc1 peptide | inhibition, % at 12.5 µM | 310,000 tested, 0.43% active; in the data active = inhibition above about 50%
# GC-A act = GC-A stimulated cGMP production enhancers – HEK293 GC-A cells, cGMP TR-FRET, EC30 ANP, primary screen; Atrial natriuretic peptide receptor 1 (Homo sapiens), P16066; 0% at EC30 ANP, 100% saturating ANP; activation, % at 10 µM; 370,000 tested, 0.14% active; AID 1671463, 2021; in the data active = activation above about 40%
# aDG glyco up = activators of alpha-DG glycosylation, primary screen, uHTS, Pro5-aDG cells, AlphaScreen. activation, % at 10 µM. alpha-DG glycosylation AlphaScreen (IIH6); 0% Pro5, 100% B10-LARGE cell signal. 360,000 tested, 0.22% active;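 active = activation of at least 8% versus controls, or a plate z-score of at least 8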;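 also: Pro5 are CHO cells carrying HIG-tagged alpha-DG that lacks glycosylation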
# HSF-1 act = HSF-1 activators, primary screen, NIH3T3-HGL cells, MG132 stress, luminescence, single point; NIH3T3-HGL HSF-1 luciferase reporter, 8 h; 100% = twice DMSO control signal; activation, % at 9 µM; 300,000 tested, 1.7% active;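 active = mean replicate activation of at least 50% with a set share of replicates each reaching 50%; inconclusive = only one of those two conditions met; inactive = mean below 50% and too few replicates reaching it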
# HSF1 inh = HSF1 inhibitors in luciferase reporter cells, primary screen, cell-based, NIH3T3, luminescence | NIH3T3-HGL HSE-luciferase, MG132-induced, luminescence 8 h; hits give low values | activity change, negative = inhibition, % at 7.5 µM (by protocol) | 300,000 tested, 0.77% active | AID 2098, 2009;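 active = more than half of replicate wells show activity change below -50%, luminescence cut by over half; inconclusive = some wells, but at most half, below -50%; inactive = no replicate well below -50%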;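 also: luciferase reports HSF-1 transcriptional activity via heat shock element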
# GC-B act = human GC-B receptor activators, primary screen, HEK293 GC-B cells, cGMP TR-FRET, EC30 CNP. Atrial natriuretic peptide receptor 2 (Homo sapiens), P20594. 0% at EC30 CNP, 100% saturating CNP. activation, % at 10 µM. 370,000 tested, 0.11% active. AID 1920062, 2024;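 active = activation at 10 µM reaching about 35% in either raw or pattern-adjusted values, limit read from the data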
# Numbers stand for hits; 0 = inactive; ? = inconclusive; - = no result shown. Compounds with a hit are over-represented: about 2.5% of the library has one in this group of screens.
SMILES,DYRK1A inh,GC-A act,aDG glyco up,HSF-1 act,HSF1 inh,GC-B act
Cn1c(=O)n(C)c2cc(S(=O)(=O)N3CCN(c4ccccc4)CC3)ccc21,0,0,0,0,0,0
CC(=O)Nc1cc(C(=O)N2CCCC2)ccc1Sc1ccc(C)cc1,0,0,0,0,0,0
Cc1ccc(-n2c(SCC(=O)Nc3cc(C)on3)nc3c([nH]c4ccccc43)c2=O)cc1,0,79,0,0,0,0
COc1cccc(NC(=O)Nc2cccc(C)n2)c1,0,0,0,0,0,0
COc1ccc(NC2CCCN(C(=O)c3ccc(C(C)=O)s3)C2)cc1 (stereo unspecified),0,0,0,0,0,0
C=CCOc1ccc(/C=N/N2C(=O)C(CC(=O)Nc3ccc(F)cc3F)SC2=NC)cc1 (stereo unspecified),0,0,0,54,0,0
COc1ccc(/C=C/C(=O)N(C(C)C)C(C)C)cc1Br,0,0,0,99.4,0,0
O=C(CCc1nnc(CCCc2ccccc2)o1)NC(C1CC1)C1CC1,0,0,0,64.9,0,0
COc1ccc(/C=C(\C#N)c2nc3ccccc3[nH]2)cc1O,0,0,0,85,0,0
COc1cc(C(=O)NCCSc2ccc(F)cc2)cc(OC)c1OC,-,0,0,66,0,0
COc1ccccc1/C=C/C1=NC(=C\C=C/c2ccccc2)/C(=O)O1,0,0,0,170.9,0,0
CCOC(=O)Nc1ccc2c(c1)Sc1ccccc1N2C(=O)CCN1CCOCC1,0,0,0,63,0,0
C/C(CC(=O)NC(C)(C)C)=N\NC(=O)COc1ccc(C)cc1Br,0,0,0,0,0,0
Cc1ccc(C2=NN(C(=O)CCC(=O)O)C(c3cccc([N+](=O)[O-])c3)C2)cc1 (stereo unspecified),0,0,0,0,0,0
Cc1cc(C)c(C#N)c(SCc2ccc([N+](=O)[O-])cc2)n1,0,0,0,52.6,0,0
COc1ccc(N=C2NC(=O)/C(=C\C=C\c3ccco3)S2)cc1,0,0,0,124.2,0,0
CCc1nnc(N/N=C/c2ccc(O)c(OC)c2)n1N,0,0,0,0,0,0
Cc1cc(C)cc(N(CC(=O)Nc2ccc(Br)cc2)S(=O)(=O)c2c(C)[nH]c(=O)[nH]c2=O)c1,0,0,0,0,-63,0
Cc1ccc(C2NC(=O)c3ccccc3N2)s1 (stereo unspecified),0,0,0,67,0,0
CCn1c(NCCCO)nc2c(c1=O)C(C)(CC)Cc1ccccc1-2 (stereo unspecified),0,0,0,0,0,0
CC(=Nc1ccccc1)C1=C(O)CC(C)(C)CC1=O,0,0,0,0,0,0
O=C(COc1ccc(Br)cc1)N1CCc2ccccc2C1,0,0,0,0,0,0
O=S(=O)(Nc1ccc(O)cc1)c1cccc2cccnc12,0,0,0,0,0,0
Cc1ccc(S(=O)(=O)N(CC(=O)N2CCOCC2)C2CCCCC2)cc1,0,0,0,0,0,0
O=C(c1ccco1)N1N=C(c2cccs2)CC1c1ccccc1O (stereo unspecified),-,0,0,0,0,0
SMILES,DYRK1A inh,GC-A act,aDG glyco up,HSF-1 act,HSF1 inh,GC-B act
O=C(Nc1ccc(-n2cc(Br)cn2)cc1)c1ccncc1,0,0,0,0,0,0
Cc1cc(NC(=O)CSc2ncnc3c2cnn3-c2ccccc2)no1,0,0,0,0,0,0
CC12CC(NC(=O)N1c1cccc(C(=O)NCc3ccccn3)c1)c1ccccc1O2 (stereo unspecified),0,0,0,0,0,0
O=C(Nc1ncc(Cc2cccc(Cl)c2Cl)s1)C1CCCO1 (stereo unspecified),0,0,0,58,0,0
CCCCCn1c(NC(=O)c2ccco2)c(S(=O)(=O)c2ccc(C)cc2)c2nc3ccccc3nc21,0,0,0,0,0,0
Cc1cccc(Nc2ccccc2C(=O)OCC(=O)N(C)C2CCS(=O)(=O)C2)c1C (stereo unspecified),0,0,0,0,0,0
CCCn1c(N)c(N2CCCCC2)c(=O)n(CC(=O)Nc2ccccc2C)c1=O,0,0,0,0,0,0
Nc1cc(N)nc(SCC(=O)NCC2CCCO2)n1 (stereo unspecified),0,0,0,0,0,0
COc1cc(C(=O)NCCC(c2ccccc2)c2ccccc2)cc(OC)c1OC,0,0,0,0,0,118
Cc1cccc2[nH]c(CN(C)C(=O)C3CCC(=O)N(C4CC4)C3)nc12 (stereo unspecified),0,0,0,0,0,0
CCN(CC)CCCN1C(=O)c2oc3ccccc3c(=O)c2C1c1cccc(OC)c1OC (stereo unspecified),0,0,0,67,0,0
Cc1ccc(C)c(Sc2ccc(NC(=O)CCl)cc2)c1,-,0,-,75,0,0
CCc1ccc(S(=O)(=O)/N=C2\C=C(Nc3ccc(O)cc3)C(=O)c3ccccc32)cc1,0,-,0,0,-95,-
O=C(OCc1cc2ccccc2[nH]c1=O)c1ccc([N+](=O)[O-])cc1,0,0,0,0,0,0
Cc1ccccc1C(=O)Nc1cc(-c2cc(C(C)(C)C)oc2C)nn1C,0,0,0,0,0,0
BrC(=C\c1ccccc1)/C=N/N1CCN(c2ccccc2)CC1,-,0,0,162,0,0
CCc1cccc(C)c1NC(=O)C1CCCO1 (stereo unspecified),0,0,0,0,0,0
O=C(CCS(=O)(=O)c1ccc(Br)cc1)NCc1cccs1,0,0,0,0,0,0
CCCCN(CCCC)CC(O)COc1ccc(Br)cc1 (stereo unspecified),0,0,0,0,0,0
O=C1CN(C(=O)COC(=O)c2ccc(C(F)(F)F)cc2)c2ccccc2N1,0,0,0,-,-,0
COc1ccc(C(C[N+](=O)[O-])C2(c3ccc(OC)c(OC)c3)C(=O)c3ccccc3C2=O)cc1 (stereo unspecified),0,-,0,214,0,-
O=C(CN1C(=O)c2ccccc2S1(=O)=O)c1ccccc1F,0,0,0,0,-52.0,0
CC(NC(=O)c1ccc(Cl)cc1)c1nnc(SCc2ccc([N+](=O)[O-])cc2)n1C (stereo unspecified),0,0,0,0,0,0
Cc1cn(C(C)C)c(=O)n(-c2ccccc2)c1=O,0,0,0,-,-,0
CC(C)(C)NC(=O)c1cccc(NC(=O)Cc2cccs2)c1,0,0,0,0,-78,0
COc1ccc(C(=O)NNC(=O)Cn2nc(C)cc2C)cc1S(=O)(=O)N1CCOCC1,-,0,0,-,-,0
Cc1ccc(CNC(=O)c2cc(C3CC3)nc3c2cnn3C(C)C)cc1,-,40,0,-,-,50
CC(C)[C@H](NC(=O)OC(C)(C)C)c1nnc(SCC(=O)Nc2ccc(Br)cc2)o1,0,0,0,84,0,0
